PubChem BioAssay (Tox21)
“And” between values parts separate entries of the source, which are not always exact repeats. Equal values may be shown once. Results filed as inconclusive are left out. The source holds several records for some structures; these can differ, active in one and inactive in another. The source made the active and inactive calls. The call rests on the fitted dose curve; in most records, active means well fitted cell-killing curve with a large enough effect in the repeat runs; inconclusive means weak or mixed curves; inactive means no such curve, though single readings can be large or run the other way.

Assay: qHTS assay to identify small molecule antagonists of the androgen receptor (AR) signaling pathway - cell viability counter screen (AID 743033; further: nearly all actives have a fitted effect of over 45% in size)
Conditions: AR-bla HEK293 viability, CellTiter-Glo luminescence, 16 h; series mostly up to 58.5 µM; activity change, negative = cytotoxicity: at the top concentration
From the text: National Center for Advancing Translational Sciences [NCATS]
NIH Chemical Genomics Center [NCGC]
U.S. Environmental Protection Agency [EPA]
National Institutes of Environmental Health Sciences [NIEHS]
National Toxicology Program [NTP]
U.S. Food and Drug Administration [FDA]
Androgen receptor (AR), a nuclear hormone receptor, plays a critical role in AR-dependent prostate cancer and other androgen related diseases. Endocrine disrupting chemicals (EDCs) and their interactions with steroid hormone receptors like AR may cause disruption of normal endocrine function as well as interfere with metabolic homeostasis, reproduction, developmental and behavioral functions. To identify the compounds that inhibit AR signaling, GeneBLAzer AR-UAS-bla-GripTite cell line (Invitrogen, Carlsbad, CA, USA) containing a beta-lactamase reporter gene under control of an Upstream Activator Sequence (UAS) stably integrated into HEK293 cells was used to screen the Tox21 10K compound library. The cytotoxicity of the Tox21 compound library against the AR-bla cell line was tested in parallel by measuring the cell viability using CellTiter-Glo assay in the same wells.
Tox21 Assay Protocol Summary:
AR-bla cells were dispensed at 2,000 cells/5 uL of assay medium per well into black wall/clear-bottom 1536-well plates using a Multidrop Combi (ThermoFisher Scientific, Waltham, MA) dispenser. After the assay plates were incubated at a 37C and 5% CO2 for 4 hr, 23 nL of compounds dissolved in DMSO, positive controls or DMSO only was transferred to the assay plate by a Pintool station (Kalypsys, San Diego, CA), followed by addition of 1 uL of agonist (R1881) in culture medium using a Bioraptr Flying Reagent Dispenser (FRD) workstation (Beckman Coulter, Indianapolis, IN, USA). The plates were incubated at a 37C and 5% CO2 for 16 h. After 1 uL of LiveBLAzerTM B/G FRET substrate was added using a Bioraptr FRD, the plates were incubated at room temperature for 2 h and fluorescence intensity was measured by an Envision plate reader (PerkinElmer, Shelton, CT). For cell viability readout that measures cytotoxicity, 4 ul/well of CellTiter-Glo reagent was added into the assay plates using a Bioraptr FRD. After 30 min incubation at room temperature, the luminescence intensity in the plates was measured using a ViewLux (PerkinElmer) plate reader.
On the % scale 0 is the no-effect control and ±100 the full control effect; potency means the concentration at half of the fitted maximal effect.

SMILES | Potency | activity change, negative = cytotoxicity
Cc1c2ccccc2c(C)c2c1ccc1ccccc12 | 48.5 µM (active) and 24.5 µM (active) | –
O=C(O)c1cc(N=Nc2ccc([N+](=O)[O-])cc2)ccc1O | – | -5% (inactive)
COC(=O)c1ccccc1C | – | -0.698% (inactive)
O=C1CCc2cc(OCCCCc3nnnn3C3CCCCC3)ccc2N1 | – | -0.0727% (inactive)
CC(C)Cn1cnc2c(N)nc3ccccc3c21 | – | 2.65% (inactive)
CC(C)(C)c1ccc(C(O)CCCN2CCC(C(O)(c3ccccc3)c3ccccc3)CC2)cc1 (stereo not given) | – | -0.741% (inactive)
O=C(O)c1ccc2cc(C(=O)O)ccc2c1 | – | 4.55% [at 78.9 µM] (inactive)
C=CC(=O)OCCOC(=O)C=C | – | -1.27% (inactive)
CCc1cccc(CC)c1NC(=O)CN(CC(=O)O)CC(=O)O | – | 0.377% [at 27 µM] (inactive)
[Cl][Pt-2]([Cl])([Cl])[Cl] | – | -3.29% [at 78.9 µM] (inactive)
CNC(=O)c1ccccc1Sc1ccc2c(/C=C/c3ccccn3)n[nH]c2c1 | – | -15.2% (inactive)
O=C(O)O | – | -8.19% [at 7.04 µM] (inactive)
CCC(=O)C(=O)CC | – | -9.37% [at 78.9 µM] (inactive)
CC(C)CCOC(=O)/C=C/c1ccccc1 | – | -0.679% [at 78.9 µM] (inactive)
COC1=C(OC)C(=O)C(CCCCCCCCCCO)=C(C)C1=O | – | -21.4% (inactive)
Cc1ccc(-c2ccccc2)cc1 | – | 3.36% (inactive)
CCOC(=O)c1ccc(C2CCC(NC[C@H](O)COc3ccc(O)c(NS(C)(=O)=O)c3)CC2)cc1 (stereo not given in full) | 45.2 µM (active) | –
O=c1oc2cc(O)ccc2c2oc3cc(O)ccc3c12 | – | -1.59% (inactive)
NC(=O)c1cccc([N+](=O)[O-])c1 | – | 5.58% (inactive)
CC(CCc1ccccc1)NCC(O)c1ccc(O)c(C(N)=O)c1 (stereo not given) | inactive | –

SMILES | Potency | activity change, negative = cytotoxicity
COCCOc1cc2cc(C(=O)NC3CCN(C(C)C)CC3)n(CC(=O)Nc3ccc(Cl)cn3)c2cn1 | – | -0.719% (inactive)
Nc1ccc(NCCO)c([N+](=O)[O-])c1 | – | 4.45% (inactive)
CCCCOC(=O)CO | – | -0.948% (inactive)
CCCNCCC | – | 8.79% [at 78.9 µM] (inactive)
CN(C)C(=O)COC(=O)Cc1ccc(OC(=O)c2ccc(N=C(N)N)cc2)cc1 | – | 7.66% (inactive)
O=[N+]([O-])c1ccc(O)cc1C(F)(F)F | 27.5 µM (active) | –
CCCC1CCC(=O)CC1 | – | 0.715% (inactive)
O=C1OC2(c3ccc(O)cc3Oc3cc(O)ccc32)c2ccc(N=C=S)cc21 | – | -0.949% [at 78.9 µM] (inactive)
O=C(O)c1cc(O)c2ccccc2c1O | – | -14.1% (inactive)
Nc1nc(N)nc(-c2cc(Cl)ccc2Cl)n1 | – | 16.4% (inactive)
CC(=O)[C@H]1CC[C@H]2[C@@H]3CCC4=CC(=O)CC[C@]4(C)[C@H]3CC[C@]12C | inactive and 43.6 µM (active) | –
CCC(C)(CCC(C)C)C(=O)[O][Sn]([CH3])([CH3])[O]C(=O)C(C)(CC)CCC(C)C (stereo not given) | – | -14.1% (inactive)
C=Cc1cccc(C)c1 | – | 2.49% (inactive)
O=c1c(O)c(-c2ccc(O)cc2O)oc2cc(O)cc(O)c12 | – | 0.925% (inactive)
CCN1C(=O)c2ccccc2C1Nc1ccc(OCCN2CCCCC2)cc1 (stereo not given) | – | 4.13% (inactive)
CC1(C)[C@@H](O)CC[C@]2(C)[C@H]3C(=O)C=C4[C@@H]5C[C@@](C)(C(=O)O)CC[C@]5(C)CC[C@@]4(C)[C@]3(C)CC[C@@H]12 | inactive | –
COc1cc(C)ccc1O | – | 12.5% (inactive)
Cl[Si](Cl)(c1ccccc1)c1ccccc1 | – | 1% [at 78.9 µM] (inactive)
COc1ccc(-c2coc3cc(O)ccc3c2=O)cc1 | – | 8.59% (inactive)
C#C[C@]1(O)CC[C@H]2[C@@H]3[C@H](C)CC4=C(CCC(=O)C4)[C@H]3CC[C@@]21C | – | -10.2% (inactive)
